# The source made the active and inactive calls. How the source made its calls: active means hit-call score of the fitted dose curve at least 0.9, where 1 is the maximum; inactive means score below 0.9.
# Columns and labels:
# [1] = CCTE_Harrill_HTTr_Viability_MCF7: CCTE's 6-hour Cell Viability Assessment for the High-Throughput Transcriptomics (HTTr) Platform, in MCF-7 cells cultured in DMEM + 10% fetal bovine serum, Harrill Lab (AID 2284010)
# How it was run: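 Eight-point concentration series, six-hour exposure. Propidium iodide exclusion imaged to assess membrane integrity as a cytotoxicity readout; bidirectional fitting was done with DMSO as negative control and activity baseline.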
# [2] = CCTE_Harrill_HTTr_Apoptosis_MCF7: CCTE's 6-hour Apoptosis Assessment for the High-Throughput Transcriptomics (HTTr) Platform, in MCF-7 cells cultured in DMEM + 10% fetal bovine serum, Harrill Lab (AID 2284011)
# How it was run: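 Cells are dosed with test chemicals at eight concentrations and imaged 6 hours later for caspase-3/7 activity using a green fluorogenic detection reagent. Activity is fitted in both directions against DMSO controls.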
SMILES,outcome [1],outcome [2]
O=CC=O,inactive,inactive
CC(C)OC(=O)Nc1ccccc1,inactive,inactive
Cl/C=C/Cl,inactive,inactive
Cn1sc(Cl)cc1=O,inactive,inactive
Cc1ccccc1N,inactive,inactive
